The nature of assay [1]: anti-His antibody binders, primary screen, artefact control for SMM control protein annotation, biochemical, small-molecule microarray, 635 nm fluorescence (AID 1128).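 Note: score merges feature fluorescence with signal-to-noise for each printed compound spot.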 Particulars: anti-His Alexa647 antibody binding, higher = more signal.
Assay [2] deals with Human papillomavirus type 1a E7 protein (residues 1-88). In words: HPV1a E7 small-molecule binders, primary screen, biochemical, small-molecule microarray, residues 1-88, 635 nm (AID 1129). Particulars: small-molecule microarray binding, fluorescence 635 nm; higher = more signal.
Assay [3] has as its target Focal adhesion kinase 1 (Homo sapiens) (UniProt Q05397). Put plainly: small-molecule microarray binders of FAK, primary screen, biochemical, 635/667 nm fluorescence, BSA, DTT (AID 1130).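 Note: composite of spot emission at 667 nm and signal to noise over triplicate slides.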 The conditions noted are these: PTK2 binding, 635 nm fluorescence, higher = more signal.
For assay [4], the system named is Fibrinogen (Alexa647-labelled). Put plainly: fibrinogen binders on compound microarrays, profiling panel, artefact control for SMM control-protein annotation, biochemical, small-molecule microarray, 635/667 nm fluorescence (AID 1131).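 Note: z-score merges 667 nm fluorescence with per-spot signal-to-noise over triplicate slides.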 Particulars: fibrinogen-A647 binding fluorescence, higher = more signal.
For assay [5], the target named is Follistatin (Homo sapiens) (UniProt P19883). In words: follistatin binders on small-molecule microarrays, primary screen, biochemical, small-molecule microarray, 635/667 nm fluorescence (AID 1132). The conditions noted are these: FST binding, 635 nm fluorescence, higher = more signal.
The target in assay [6] is Fibroblast growth factor 2 (Homo sapiens) (UniProt P09038). In words: FGF2 binders on small-molecule microarrays, primary screen, biochemical, small-molecule microarray, 635/667 nm fluorescence (AID 1133). The conditions noted are these: small-molecule microarray binding, FGF2, fluorescence 635/667; higher = more signal.
Assay [7] in a line: mitochondrial membrane potential change in A549 cells, profiling panel, cell-based, JC-1 fluorescence, basal, 24 h, 100 nL (AID 1138).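 Note: A549 lung adenocarcinoma cells under basal conditions with no added stimulus; test concentration not given here.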 The conditions noted are these: higher = more signal.
Assay [8] has as its system Lefty1. In words: Lefty1 binders on small-molecule microarrays, primary screen, biochemical, small-molecule microarray, 635/667 nm fluorescence (AID 1139). Particulars: small-molecule microarray binding, fluorescence 635/667; higher = more signal.
In assay [9] the test system is wheat germ agglutinin (Triticum aestivum), Alexa647-labelled. Put plainly: wheat germ agglutinin binders on compound microarrays, profiling panel, artefact control for SMM control-protein annotation, biochemical, small-molecule microarray, 635/667 nm fluorescence (AID 1140).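 Note: score merges 667 nm feature emission with signal to noise over triplicate slides.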 Particulars: WGA-A647 binding, 635 nm fluorescence, higher = more signal.
In assay [10] the target is Luciferin 4-monooxygenase (Photinus pyralis) (UniProt P08659). In words: firefly luciferase enzyme inhibitors, primary screen, biochemical, luminescence, purified enzyme, 2006 set (AID 1141).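 Note: cell-free assay with purified firefly luciferase at 100 ng per well in PBS; test concentration not given here.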 Particulars: SteadyGlo luminescence, 30 min, higher = more signal, called active from +8 up or from −8 down.
Assay [11] deals with Wnt5a (protein binding on small-molecule microarray). In words: Wnt5a binders on small-molecule microarray, primary screen, biophysical, 635/667 nm fluorescence (AID 1142).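 Note: fluorescence read at 667 nm with signal to noise per printed feature.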 The conditions noted are these: 635 nm fluorescence, higher = more signal.
Assay [12] is described as follows: cell viability in Huh7 cells, primary screen, cytotoxicity control for HCV replication inhibitor project, CellTiter-Glo luminescence, basal, 48 h (AID 1143).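 Note: Huh7 hepatoma cells carrying a hepatitis C replication reporter with no stimulus; test concentration not given here.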 The conditions noted are these: Huh7 HCV replicon, higher = more signal, called active from +8 up or from −8 down.
The nature of assay [13]: P. aeruginosa biofilm formation inhibitors, primary screen, PAO1 strain, BacTiter-Glo luminescence, LB-PBS (AID 1144). Particulars: 12 h, higher = more signal.
Assay [14] in a line: CREB reporter modulators without forskolin, primary screen, cell-based, PC12, CRE-LacZ reporter, unstimulated (AID 1145). Particulars: no forskolin, luminescence, 4.5 h, higher = more signal, called active from +8 up or from −8 down.
Assay [15] can be described thus: CREB reporter modulators under forskolin, primary screen, cell-based, PC12, CRE-LacZ reporter, forskolin-stimulated (AID 1146).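 Note: PC12 cells with 6xCRE LacZ reporter stimulated by forskolin 10 µM; beta-galactosidase reporter signal reflecting CREB driven transcription.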 Particulars: luminescence, 4.5 h, higher = more signal, called active from +8 up or from −8 down.
The target in assay [16] is Streptavidin (Streptomyces avidinii) (UniProt P22629). Put plainly: streptavidin binders on small-molecule microarray, primary screen, artefact control for SMM compound annotation, biophysical, 635/667 nm fluorescence (AID 1147).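 Note: signal reflects streptavidin binding to arrayed compounds as a control protein.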 The conditions noted are these: streptavidin binding, higher = more signal.
The nature of assay [17]: small-molecule binders of probe aInhba, primary screen, biochemical, small-molecule microarray, 635/667 nm fluorescence (AID 1148).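 Note: score merges 667nm spot fluorescence with signal-to-noise for antibody binding to printed compounds.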 Particulars: higher = more signal.
Assay [18] deals with Torsin-1A (Homo sapiens) (UniProt O14656). Put plainly: torsin A binders from cell lysate, primary screen, small-molecule microarray, wild-type, 635/667 nm (AID 1149). Particulars: COS7 hTOR1A-WT lysate, 635 nm fluorescence, higher = more signal.
Assay [19] shares this target. In words: small-molecule binders of mutant TOR1A in lysate, primary screen, cell lysate, small-molecule microarray, COS7 lysate, 635/667 nm fluorescence (AID 1150).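 Note: score pools 667 nm emission and signal to noise measuring lysate protein binding.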 The conditions noted are these: COS7 hTOR1A mutant lysate, 635 nm fluorescence, higher = more signal.
Assay [20] relates to Sonic hedgehog protein (Shh). Put plainly: small-molecule binders of Shh protein, primary screen, biochemical, small-molecule microarray, 635/667 nm fluorescence (AID 1151).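 Note: Shh protein binding to compounds spotted on small-molecule microarray slides; score combines spot fluorescence intensity with signal-to-noise across triplicate slides.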 Particulars: small-molecule microarray binding, 635 nm fluorescence; higher = more signal.

Active and inactive are the calls of the source. Unless noted, the rule behind the calls is not given here.

Follistatin (Homo sapiens), sequence (P19883 whole entry, looked up): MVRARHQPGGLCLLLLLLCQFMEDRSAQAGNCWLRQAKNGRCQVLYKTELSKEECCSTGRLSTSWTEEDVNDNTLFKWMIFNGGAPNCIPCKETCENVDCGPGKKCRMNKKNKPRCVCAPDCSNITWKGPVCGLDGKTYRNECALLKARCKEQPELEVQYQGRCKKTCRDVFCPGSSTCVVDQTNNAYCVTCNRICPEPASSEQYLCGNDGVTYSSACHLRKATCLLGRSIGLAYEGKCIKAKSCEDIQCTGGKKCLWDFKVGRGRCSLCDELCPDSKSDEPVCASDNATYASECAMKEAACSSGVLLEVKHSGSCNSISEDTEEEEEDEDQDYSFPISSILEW
Torsin-1A (Homo sapiens), sequence (O14656 whole entry, looked up): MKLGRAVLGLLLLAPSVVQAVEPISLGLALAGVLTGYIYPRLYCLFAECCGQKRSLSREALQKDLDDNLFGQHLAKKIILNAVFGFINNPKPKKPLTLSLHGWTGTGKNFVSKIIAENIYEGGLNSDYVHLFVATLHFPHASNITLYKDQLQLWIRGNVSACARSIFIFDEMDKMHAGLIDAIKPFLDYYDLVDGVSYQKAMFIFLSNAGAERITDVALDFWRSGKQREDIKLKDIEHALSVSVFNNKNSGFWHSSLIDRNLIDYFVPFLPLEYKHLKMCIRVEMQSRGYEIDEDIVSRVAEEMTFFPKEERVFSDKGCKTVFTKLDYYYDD
Streptavidin (Streptomyces avidinii), sequence (P22629 whole entry, looked up): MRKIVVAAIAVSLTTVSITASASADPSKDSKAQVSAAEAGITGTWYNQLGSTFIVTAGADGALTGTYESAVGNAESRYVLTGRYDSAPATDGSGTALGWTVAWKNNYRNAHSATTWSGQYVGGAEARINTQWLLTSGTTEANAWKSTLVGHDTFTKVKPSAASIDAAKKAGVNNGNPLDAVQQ
Focal adhesion kinase 1 (Homo sapiens), sequence (Q05397 whole entry, looked up): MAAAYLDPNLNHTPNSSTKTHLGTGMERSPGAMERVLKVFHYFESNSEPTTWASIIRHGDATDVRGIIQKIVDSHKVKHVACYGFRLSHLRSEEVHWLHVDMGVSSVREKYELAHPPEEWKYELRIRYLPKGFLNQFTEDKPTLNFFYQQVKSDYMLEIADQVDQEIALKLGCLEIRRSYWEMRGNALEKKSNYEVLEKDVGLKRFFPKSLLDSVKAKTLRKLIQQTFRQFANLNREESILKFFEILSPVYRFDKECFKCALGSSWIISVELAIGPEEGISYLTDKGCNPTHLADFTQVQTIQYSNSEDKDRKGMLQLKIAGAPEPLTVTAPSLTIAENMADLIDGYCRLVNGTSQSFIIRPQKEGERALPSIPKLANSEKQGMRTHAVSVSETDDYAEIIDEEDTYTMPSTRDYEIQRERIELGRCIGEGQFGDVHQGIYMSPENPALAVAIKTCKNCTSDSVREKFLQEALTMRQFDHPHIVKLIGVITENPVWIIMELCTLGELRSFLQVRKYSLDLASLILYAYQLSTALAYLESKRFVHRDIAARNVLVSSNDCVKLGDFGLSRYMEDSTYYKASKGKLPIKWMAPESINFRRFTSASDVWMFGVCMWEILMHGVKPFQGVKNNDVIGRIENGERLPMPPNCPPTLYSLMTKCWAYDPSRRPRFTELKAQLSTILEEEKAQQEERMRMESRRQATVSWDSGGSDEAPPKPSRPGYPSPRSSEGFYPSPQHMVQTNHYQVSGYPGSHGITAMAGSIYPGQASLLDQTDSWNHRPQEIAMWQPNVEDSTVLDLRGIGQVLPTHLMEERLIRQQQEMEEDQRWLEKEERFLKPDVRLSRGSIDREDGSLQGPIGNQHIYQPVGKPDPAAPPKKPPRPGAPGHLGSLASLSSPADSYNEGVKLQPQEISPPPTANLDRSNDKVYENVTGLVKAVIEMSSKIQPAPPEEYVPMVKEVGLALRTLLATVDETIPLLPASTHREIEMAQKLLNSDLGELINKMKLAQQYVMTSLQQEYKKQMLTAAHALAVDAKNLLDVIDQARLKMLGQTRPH
Luciferin 4-monooxygenase (Photinus pyralis), sequence (P08659 whole entry, looked up): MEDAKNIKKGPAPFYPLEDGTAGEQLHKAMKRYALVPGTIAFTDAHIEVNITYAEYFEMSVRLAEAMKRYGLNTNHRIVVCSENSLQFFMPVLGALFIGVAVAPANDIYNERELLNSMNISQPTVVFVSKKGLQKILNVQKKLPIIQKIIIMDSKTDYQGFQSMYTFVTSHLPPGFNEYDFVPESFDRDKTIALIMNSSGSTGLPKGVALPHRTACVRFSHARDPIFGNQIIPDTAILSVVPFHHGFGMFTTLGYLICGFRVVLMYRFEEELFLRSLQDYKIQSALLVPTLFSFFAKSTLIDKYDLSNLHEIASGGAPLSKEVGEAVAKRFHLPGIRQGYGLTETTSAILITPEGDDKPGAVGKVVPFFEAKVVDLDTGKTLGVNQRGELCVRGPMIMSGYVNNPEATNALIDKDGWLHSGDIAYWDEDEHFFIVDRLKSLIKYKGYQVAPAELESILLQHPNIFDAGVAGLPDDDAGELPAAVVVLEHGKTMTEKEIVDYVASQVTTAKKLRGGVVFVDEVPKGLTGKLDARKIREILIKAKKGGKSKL
Fibroblast growth factor 2 (Homo sapiens), sequence (P09038 whole entry, looked up): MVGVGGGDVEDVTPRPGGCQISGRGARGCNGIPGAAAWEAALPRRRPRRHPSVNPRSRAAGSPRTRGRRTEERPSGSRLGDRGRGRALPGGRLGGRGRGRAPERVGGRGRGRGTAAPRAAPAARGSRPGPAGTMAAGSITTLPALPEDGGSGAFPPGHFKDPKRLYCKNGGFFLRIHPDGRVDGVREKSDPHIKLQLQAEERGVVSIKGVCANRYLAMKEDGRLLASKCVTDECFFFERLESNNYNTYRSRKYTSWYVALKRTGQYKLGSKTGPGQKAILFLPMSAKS

In the case of `CC(C)C[C@@H]1NC(=O)[C@H]2C[C@@H](C(=O)NCCCCCCN)[C@@H](c3ccc(O)cc3)N2C1=O`, the composite z-score in [1] is 2.99; in [2] it was -0.313; in assay [3] it was 0.496; in [4], 0.8; in [5], 1.32; in [6], 0.823. The composite z-score in assay [8] was found to be 0.632; in assay [9] it was 0.0592; in assay [11], 0.0135; in [16] it was 0.569; in assay [17] it was 0.243; in assay [18] it was 1.07. Further, the values for the composite z-score in assay [19] and in assay [20] were 0.339 and 0.553, respectively. The z-score was -1.06 in assay [7]; -0.288 (inactive) in assay [10]; -0.875 (inactive) in assay [12]; 0.469 (inactive) in assay [13]; 0.553 (inactive) in assay [14]; 1.08 (inactive) in [15].

On to `COc1ccc(C(=O)Nc2cccc(CN3C(=O)[C@]4(O[C@H](CCO)[C@@H]([Si](C)(C)c5ccc(OC)cc5)[C@@H]4C)c4ccccc43)c2)cc1`, for which the composite z-score in assay [1] was 0.869; in [2] it was 1.17; in [3], 0.354; in [4] it was 0.579; in [5] it was 1.24; in assay [6] it was 0.699. Moreover, the composite z-score in assay [8] was 1.35; in assay [9] it was 0.32; in assay [11], 0.24; in [16] it was 0.388; in assay [17] it was -0.121; in assay [18], 0.271. Moreover, the composite z-score is 0.424 in assay [19] and 1.83 in [20]. The z-score is -1.52 in assay [7]; 0.681 (inactive) in [10]; -8.03 (active) in [12]; -0.694 (inactive) in [13]; 10.9 (active) in assay [14]; -1.29 (inactive) in assay [15].

With `CCC(CC)C(O)C1C=CC2C(=O)N(C)C(=O)C2N1Nc1ccccc1` (stereo not given), the composite z-score in assay [1] was 1.02; in assay [2], 1.08; in [3] it was 0.43; in [4], 0.964; in assay [5], 0.895; in [6], -0.194. Also, the composite z-score in [8] was 0.434; in assay [9], 1.1; in assay [11] it was 0.334; in assay [16], 1.48; in [17], 0.288; in assay [18], 0.551. The composite z-score was 0.235 in assay [19] and -0.09 in assay [20]. Also, the z-score is -0.513 in assay [7]; -0.445 (inactive) in assay [10]; 0.667 (inactive) in [12]; -0.625 (inactive) in assay [13]; 0.822 (inactive) in assay [14]; -0.214 (inactive) in assay [15].

For `[N-]=[N+]=NCc1ccccc1C[C@]1(C(=O)O)N=C(c2ccc(OCCCO)cc2)O[C@H]1c1ccccc1N=[N+]=[N-]`, the composite z-score in assay [1] came to 0.906; in assay [2] it was 1.19; in assay [3], 0.532; in assay [4] it was 0.985; in [5], 1.1; in assay [6] it was 0.582. In addition, the composite z-score in assay [8] was 0.354; in assay [9], 1.2; in assay [11] it was 0.92; in [16], 0.954; in assay [17], 0.199; in assay [18] it was 2.01. For the same compound, the composite z-score amounted to 1.39 in assay [19] and 0.237 in [20]. For the same compound, the z-score was -1.17 in assay [7]; -13.8 (active) in assay [10]; -2.37 (inactive) in assay [12]; -2.08 (inactive) in assay [13]; 0.218 (inactive) in [14]; 0.987 (inactive) in [15].

On to `CCCCCCC#C[Si](O[C@H](c1ccccc1)c1cn([C@H](CO)Cc2ccccc2)nn1)(C(C)C)C(C)C`, for which the composite z-score was 0.355 in assay [1]; -0.116 in [2]; -0.074 in assay [3]; -1.29 in [4]; -0.193 in assay [5]; -0.489 in assay [6]. Moreover, the composite z-score in [8] was 0.65; in assay [9], 0.207; in assay [11], -0.193; in assay [16], -0.463; in assay [17] it was -0.128; in [18] it was -1.01. Besides, the composite z-score came to 0.211 in [19] and 0.537 in assay [20]. In addition, the z-score in assay [7] is -0.319; in assay [10] it was 0.751 (inactive); in assay [12], -0.866 (inactive); in [13] it was -0.235 (inactive); in assay [14] it was -0.215 (inactive); in [15], -0.0183 (inactive).

The values are drawn from PubChem BioAssay.
